Source: PubChem BioAssay (NCI)
This is part of a sample that, as a whole, favours compounds with a hit. Of some 83,000 tested, about 20% had one in any assay.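 Treatment: one concentration, 48 hours, 96-well format. Scoring: percent growth, with anything below 10 considered active.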 Unmarked numbers belong to inactive results. The source made the active and inactive calls.

system: SK-OV-3 ovarian; test: NCI-60 one-dose screen, 48 h (100 = growth as untreated, 0 = no growth, -100 = all killed); details: 10 µM

SMILES | growth
CCN=c1cc2sc3cc(NCC)c(C)cc3nc-2cc1C | 16.1%
Clc1ccc(-c2nnc(-c3cccc4ccccc34)o2)cc1 | 91.6%
COc1cc(OC)c2ccc(=O)oc2c1 | 112%
COc1ccc(Oc2c(I)cc(CC(NC(C)=O)C(=O)O)cc2I)cc1 (stereo not given) | 105%
Cc1cc2ccccc2c(O)c1C#N | 89.4%
CN(C)/N=C/c1ccccc1O | 105%
Cc1cc(C(C)(C)C)cc(C)c1Br | 108%
COc1cc(C2c3cc4c(cc3C3OC(=O)C2C3CO)OCO4)cc(OC)c1OC (stereo not given) | -7.31% (active)
CCCC1(c2ccccc2)NC(=O)NC1=O (stereo not given) | 99.7%
CN(C)c1ccc(S(=O)(=O)O)cc1 | 89%
Clc1ccc(-c2n[nH]c3c2Cc2ccccc2-3)cc1Cl | 99.4%
S=C1CCCCCN1 | 119%
CCCOC(=O)C(O)c1ccccc1 (stereo not given) | 107%
O=S(=O)(O)c1ccc(O)c2ccccc12 | 94.1%
N/N=C(/Cc1ccccc1)NNC(N)=S | 106%
